Measured values: the supplement of paper PMC8728848
The entries come from a sample that favours the strongest signals as a whole.

Tests used:
Experiment in all cases: glycan array binding signal (z-score within array); higher = stronger binding
Settings in all cases: glycan notation: IUPAC condensed, linker removed
[1] = target: Fuc(a1-2)Gal(b1-3)[Fuc(a1-4)]GlcNAc
Method in brief: (§1)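 Glycan array binding is given as a within-array Z-score, which can be read as non-binding when negative. The arrays, 3228 of them, came from the Consortium for Functional Glycomics database and were retained only where the protein sequence was available. Z-scores were averaged across arrays of the same protein sequence at different concentrations or buffers and across linkers.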

[2] = target: Fuc(a1-2)Gal(b1-4)GlcNAc(b1-2)[Fuc(a1-2)Gal(b1-4)GlcNAc(b1-4)]Man(a1-3)[Fuc(a1-2)Gal(b1-4)GlcNAc(b1-2)Man(a1-6)]Man(b1-4)GlcNAc(b1-4)GlcNAc
Method in brief: as §1

[3] = target: Fuc(a1-2)Gal(b1-4)GlcNAc(b1-3)GalNAc
Method in brief: as §1

[4] = target: Fuc(a1-2)Gal(b1-4)GlcNAc(b1-3)[Fuc(a1-3)[Gal(b1-4)]GlcNAc(b1-6)]Gal(b1-4)Glc
Method in brief: as §1

[5] = target: Fuc(a1-2)Gal(b1-4)[Fuc(a1-3)]GlcNAc(b1-2)[Fuc(a1-2)Gal(b1-4)[Fuc(a1-3)]GlcNAc(b1-4)]Man(a1-3)[Fuc(a1-2)Gal(b1-4)[Fuc(a1-3)]GlcNAc(b1-2)Man(a1-6)]Man(b1-4)GlcNAc(b1-4)GlcNAc
Method in brief: as §1

Fuc(a1-2)Gal6S(b1-4)Glc = target: Fuc(a1-2)Gal6S(b1-4)Glc
Method in brief: as §1

[6] = target: Fuc(a1-2)[Gal(a1-3)]Gal(b1-4)GlcNAc(b1-2)Man(a1-3)[Fuc(a1-2)[Gal(a1-3)]Gal(b1-4)GlcNAc(b1-2)Man(a1-6)]Man(b1-4)GlcNAc(b1-4)GlcNAc
Method in brief: as §1

[7] = target: Fuc(a1-2)[Gal(a1-3)]Gal(b1-4)GlcNAc(b1-6)GalNAc
Method in brief: as §1

[8] = target: Fuc(a1-3)[Gal(b1-4)]GlcNAc(b1-2)Man(a1-3)[Fuc(a1-3)[Gal(b1-4)]GlcNAc(b1-2)Man(a1-6)]Man(b1-4)GlcNAc(b1-4)[Fuc(a1-6)]GlcNAc
Method in brief: as §1

[9] = target: Fuc(a1-3)[Gal3S(b1-4)]Glc
Method in brief: as §1

[10] = target: Gal(a1-3)Gal(b1-3)GlcNAc(b1-2)Man(a1-3)[Gal(a1-3)Gal(b1-3)GlcNAc(b1-2)Man(a1-6)]Man(b1-4)GlcNAc(b1-4)GlcNAc
Method in brief: as §1

[11] = target: Gal(a1-3)Gal(b1-3)GlcNAc(b1-6)GalNAc
Method in brief: as §1

Gal(a1-3)Gal(b1-4)GlcNAc = target: Gal(a1-3)Gal(b1-4)GlcNAc
Method in brief: as §1

[12] = target: Gal(b1-3)GlcNAc(b1-2)Man(a1-3)[Gal(b1-3)GlcNAc(b1-2)Man(a1-6)]Man(b1-4)GlcNAc(b1-4)GlcNAc
Method in brief: as §1

[13] = target: Gal(b1-3)GlcNAc(b1-3)Gal(b1-4)GlcNAc(b1-3)Gal(b1-4)GlcNAc(b1-2)[Gal(b1-3)GlcNAc(b1-3)Gal(b1-4)GlcNAc(b1-3)Gal(b1-4)GlcNAc(b1-6)]Man(a1-6)[Gal(b1-3)GlcNAc(b1-3)Gal(b1-4)GlcNAc(b1-3)Gal(b1-4)GlcNAc(b1-2)Man(a1-3)]Man(b1-4)GlcNAc(b1-4)[Fuc(a1-6)]GlcNAc
Method in brief: as §1

[14] = target: Gal(b1-3)[Fuc(a1-4)]GlcNAc(b1-6)GalNAc
Method in brief: as §1

[15] = target: Gal(b1-4)GlcNAc(b1-2)Man(a1-3)Man(b1-4)GlcNAc(b1-4)GlcNAc
Method in brief: as §1

[16] = target: Gal(b1-4)GlcNAc(b1-2)Man(a1-6)[Man(a1-3)]Man(b1-4)GlcNAc(b1-4)GlcNAc
Method in brief: as §1

[17] = target: Gal(b1-4)GlcNAc(b1-2)[Gal(b1-4)GlcNAc(b1-4)]Man(a1-3)[GlcNAc(b1-4)][Gal(b1-4)GlcNAc(b1-2)Man(a1-6)]Man(b1-4)GlcNAc(b1-4)GlcNAc
Method in brief: as §1

[18] = target: Gal(b1-4)GlcNAc(b1-2)[Gal(b1-4)GlcNAc(b1-6)]Man(a1-6)[Gal(b1-4)GlcNAc(b1-2)Man(a1-3)]Man(b1-4)GlcNAc(b1-4)GlcNAc
Method in brief: as §1

[19] = target: Gal(b1-4)GlcNAc(b1-3)Gal(b1-4)GlcNAc(b1-3)Gal(b1-4)GlcNAc
Method in brief: as §1

[20] = target: Gal(b1-4)GlcNAc(b1-3)Gal(b1-4)GlcNAc(b1-3)Gal(b1-4)GlcNAc(b1-3)Gal(b1-4)GlcNAc(b1-2)Man(a1-3)[Gal(b1-4)GlcNAc(b1-3)Gal(b1-4)GlcNAc(b1-3)Gal(b1-4)GlcNAc(b1-3)Gal(b1-4)GlcNAc(b1-2)Man(a1-6)]Man(b1-4)GlcNAc(b1-4)[Fuc(a1-6)]GlcNAc
Method in brief: as §1

[21] = target: Gal(b1-4)GlcNAc(b1-3)Gal(b1-4)GlcNAc(b1-3)Gal(b1-4)GlcNAc(b1-3)Gal(b1-4)GlcNAc(b1-3)Gal(b1-4)GlcNAc(b1-2)Man(a1-3)[Gal(b1-4)GlcNAc(b1-3)Gal(b1-4)GlcNAc(b1-3)Gal(b1-4)GlcNAc(b1-3)Gal(b1-4)GlcNAc(b1-3)Gal(b1-4)GlcNAc(b1-2)Man(a1-6)]Man(b1-4)GlcNAc(b1-4)GlcNAc
Method in brief: as §1

B1: his-Lectin-24A (Drosophila melanogaster) (protein)
chain: MFRLSVLVLNLLLVSHEFSAGTAKIEIQPLPALCNGYCFPTLKPVMEYVAIHQDKWNTCTEILANEARKDQIQLNIQLDALKADVSNIKASQLSKDEKLDRMEREQFAMHESLETINRYLTVKLDRTKLQLEAIKNTMDYMKAQMDGYFSAINGVQCLQPGFEKIGDRYFYIEEDVELNWLDAQAKCRRMGGHLASIKTKQEFDAIVEKLDDSKSYFLGVNENTKTGDFVSAASGKSCLYHEWGPGEPHHNNDQERCVSILRKLMHVGNCTYEKRFICQYGI
glycan array binding signal (z-score) [1]: -0.536 | glycan array binding signal (z-score) [2]: 2.61 | glycan array binding signal (z-score) [3]: -0.522 | glycan array binding signal (z-score) [4]: 2.69 | glycan array binding signal (z-score) [5]: -0.328 | glycan array binding signal (z-score) (Fuc(a1-2)Gal6S(b1-4)Glc): -0.34 | glycan array binding signal (z-score) [6]: 2.02 | glycan array binding signal (z-score) [7]: 0.328 | glycan array binding signal (z-score) [8]: 0.275 | glycan array binding signal (z-score) [9]: -1.19 | glycan array binding signal (z-score) [10]: 2.35 | glycan array binding signal (z-score) [11]: -0.445 | glycan array binding signal (z-score) (Gal(a1-3)Gal(b1-4)GlcNAc): 0.285 | glycan array binding signal (z-score) [12]: 1.74 | glycan array binding signal (z-score) [13]: 1.49 | glycan array binding signal (z-score) [14]: 2.34 | glycan array binding signal (z-score) [15]: 0.019 | glycan array binding signal (z-score) [16]: 2.68 | glycan array binding signal (z-score) [17]: -1.25 | glycan array binding signal (z-score) [18]: -0.553 | glycan array binding signal (z-score) [19]: -0.79 | glycan array binding signal (z-score) [20]: 3.44 | glycan array binding signal (z-score) [21]: 4.07
